# Test results reported in the supplement of paper PMC8728848.
# This is one part of a sample in which the strongest signals are shown more often than they occur.
# B1: Pwp5 DD (Candida glabrata) (protein)
# chain: MGSSHHHHHHSSGLVPRGSHMASANPVPLTNVCYFPEEYPRQAGFRAITAGLASTILQGSVDELLNYSGLSSLTTQQTTTTTPNFQLPTLPLPTNVYGLTVVPLYLLVQLQGYFVPPVSGQYTFSLENTDDAAIIFFGNPSAFPCGDLSAWPQASADDITVTDGTFPSRTLFLKAGVAYPMRISYYNSLGSGNLAVSFTDPGGTKRTNWNGYIWRYNSCSTCTYT
# Columns and labels:
# Experiment in all cases: glycan array binding signal (z-score within array); higher = stronger binding
# Conditions in all cases: glycan notation: IUPAC condensed, linker removed; mutation: N130D
# [1] = biological target: Fuc(a1-2)Gal(b1-3)[Fuc(a1-4)]GlcNAc
# Summary of the method: (§1)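 Glycan array data came from 3228 arrays in the Consortium for Functional Glycomics database, and only arrays with an available protein sequence were kept. Glycan names were put into IUPAC-condensed notation, and columns mapping to the same glycan were averaged. The binding signal is a within-array Z-score, averaged across arrays of one protein sequence run at different concentrations or buffers and across linkers. A negative Z-score can be read as non-binding.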
# [2] = biological target: Fuc(a1-2)Gal(b1-4)GlcNAc(b1-2)Man(a1-3)[Fuc(a1-2)Gal(b1-4)GlcNAc(b1-2)Man(a1-6)]Man(b1-4)GlcNAc(b1-4)[Fuc(a1-6)]GlcNAc
# Summary of the method: as §1
# [3] = biological target: Fuc(a1-2)Gal(b1-4)GlcNAc(b1-3)Gal(b1-4)GlcNAc(b1-3)Gal(b1-4)GlcNAc
# Summary of the method: as §1
# [4] = biological target: Fuc(a1-2)[Gal(a1-3)]Gal(b1-3)GlcNAc(b1-3)GalNAc
# Summary of the method: as §1
# [5] = biological target: Fuc(a1-2)[Gal(a1-3)]Gal(b1-4)GlcNAc(b1-3)GalNAc
# Summary of the method: as §1
# [6] = biological target: Fuc(a1-2)[Gal(a1-3)]Gal(b1-4)[Fuc(a1-3)]GlcNAc(b1-3)GalNAc
# Summary of the method: as §1
# [7] = biological target: Fuc(a1-2)[GalNAc(a1-3)]Gal(b1-4)GlcNAc(b1-6)GalNAc
# Summary of the method: as §1
# [8] = biological target: Fuc(a1-3)[Gal(b1-4)]GlcNAc6S
# Summary of the method: as §1
# [9] = biological target: Fuc(b1-3)GlcNAc
# Summary of the method: as §1
# [10] = biological target: Gal(a1-4)Gal(b1-4)GlcNAc(b1-3)Gal(b1-4)Glc
# Summary of the method: as §1
# [11] = biological target: Gal(b1-3)[Fuc(a1-4)]GlcNAc(b1-3)Gal(b1-4)[Fuc(a1-3)]GlcNAc
# Summary of the method: as §1
# [12] = biological target: Gal(b1-3)[Fuc(a1-4)]GlcNAc(b1-6)GalNAc
# Summary of the method: as §1
# [13] = biological target: Gal(b1-4)GlcNAc(b1-2)Man
# Summary of the method: as §1
# [14] = biological target: Gal(b1-4)GlcNAc(b1-2)Man(a1-6)[GlcNAc(b1-2)Man(a1-3)]Man(b1-4)GlcNAc(b1-4)GlcNAc
# Summary of the method: as §1
# [15] = biological target: Gal(b1-4)GlcNAc(b1-3)Gal(b1-4)GlcNAc(b1-3)Gal(b1-4)GlcNAc(b1-2)Man(a1-3)[Gal(b1-4)GlcNAc(b1-3)Gal(b1-4)GlcNAc(b1-3)Gal(b1-4)GlcNAc(b1-2)Man(a1-6)]Man(b1-4)GlcNAc(b1-4)GlcNAc
# Summary of the method: as §1
# [16] = biological target: Gal(b1-4)GlcNAc(b1-3)Gal(b1-4)GlcNAc(b1-3)Gal(b1-4)GlcNAc(b1-3)Gal(b1-4)GlcNAc(b1-3)Gal(b1-4)GlcNAc(b1-2)[Gal(b1-4)GlcNAc(b1-3)Gal(b1-4)GlcNAc(b1-3)Gal(b1-4)GlcNAc(b1-3)Gal(b1-4)GlcNAc(b1-3)Gal(b1-4)GlcNAc(b1-6)]Man(a1-6)[Gal(b1-4)GlcNAc(b1-3)Gal(b1-4)GlcNAc(b1-3)Gal(b1-4)GlcNAc(b1-3)Gal(b1-4)GlcNAc(b1-3)Gal(b1-4)GlcNAc(b1-2)Man(a1-3)]Man(b1-4)GlcNAc(b1-4)[Fuc(a1-6)]GlcNAc
# Summary of the method: as §1
# [17] = biological target: Gal(b1-4)GlcNAc(b1-3)Gal(b1-4)GlcNAc(b1-3)[Gal(b1-4)GlcNAc(b1-3)Gal(b1-4)GlcNAc(b1-6)]GalNAc
# Summary of the method: as §1
# [18] = biological target: Gal3S(b1-4)[Fuc(a1-3)]GlcNAc
# Summary of the method: as §1
# [19] = biological target: Gal6S(b1-3)GlcNAc6S
# Summary of the method: as §1
# [20] = biological target: GalNAc(a1-3)GalNAc(b1-3)Gal(a1-4)Gal(b1-4)GlcNAc
# Summary of the method: as §1
# [21] = biological target: GalNAc(b1-3)GlcNAc
# Summary of the method: as §1
# [22] = biological target: GalNAc3S(b1-4)GlcNAc3S
# Summary of the method: as §1
# [23] = biological target: GlcNAc(a1-4)Gal(b1-4)GlcNAc(b1-3)Gal(b1-4)GlcNAc
# Summary of the method: as §1
# [24] = biological target: GlcNAc(b1-3)[GlcNAc(b1-4)][GlcNAc(b1-6)]GlcNAc
# Summary of the method: as §1
# [25] = biological target: Man(a1-2)Man(a1-2)Man(a1-3)Man
# Summary of the method: as §1
# [26] = biological target: Man(a1-2)Man(a1-6)[Man(a1-3)]Man(a1-6)[Man(a1-2)Man(a1-2)Man(a1-3)]Man
# Summary of the method: as §1
# [27] = biological target: Neu5Ac(a2-3)Gal(b1-3)GlcNAc(b1-6)GalNAc
# Summary of the method: as §1
# [28] = biological target: Neu5Ac(a2-3)Gal(b1-4)Glc
# Summary of the method: as §1
# [29] = biological target: Neu5Ac(a2-3)Gal(b1-4)GlcNAc(b1-2)Man
# Summary of the method: as §1
# [30] = biological target: Neu5Ac(a2-3)Gal(b1-4)GlcNAc(b1-2)[Neu5Ac(a2-3)Gal(b1-4)GlcNAc(b1-6)]Man(a1-6)[Neu5Ac(a2-3)Gal(b1-4)GlcNAc(b1-2)Man(a1-3)][GlcNAc(b1-4)]Man(b1-4)GlcNAc(b1-4)GlcNAc
# Summary of the method: as §1
# [31] = biological target: Neu5Ac(a2-3)Gal(b1-4)GlcNAc(b1-3)Gal(b1-3)GlcNAc
# Summary of the method: as §1
# [32] = biological target: Neu5Ac(a2-3)Gal(b1-4)GlcNAc(b1-6)GalNAc
# Summary of the method: as §1
# [33] = biological target: Neu5Ac(a2-3)Gal(b1-4)[Fuc(a1-3)]GlcNAc(b1-3)GalNAc
# Summary of the method: as §1
# [34] = biological target: Neu5Ac(a2-6)Gal(b1-4)GlcNAc(b1-2)Man(a1-3)[GlcNAc(b1-4)][Neu5Ac(a2-6)Gal(b1-4)GlcNAc(b1-2)Man(a1-6)]Man(b1-4)GlcNAc(b1-4)GlcNAc
# Summary of the method: as §1
# [35] = biological target: Neu5Ac(a2-6)Gal(b1-4)GlcNAc(b1-2)Man(a1-6)Man(b1-4)GlcNAc(b1-4)GlcNAc
# Summary of the method: as §1
# [36] = biological target: Neu5Ac(a2-6)Gal(b1-4)GlcNAc(b1-3)Gal(b1-4)GlcNAc(b1-2)Man(a1-3)[Neu5Ac(a2-6)Gal(b1-4)GlcNAc(b1-3)Gal(b1-4)GlcNAc(b1-2)Man(a1-6)]GalNAc
# Summary of the method: as §1
# [37] = biological target: Neu5Ac(a2-6)Gal(b1-4)GlcNAc(b1-6)GalNAc
# Summary of the method: as §1
# [38] = biological target: Neu5Ac(a2-6)Gal(b1-4)GlcNAc(b1-6)[Gal(b1-3)]GalNAc
# Summary of the method: as §1
# [39] = biological target: Neu5Ac(a2-8)Neu5Ac(a2-3)Gal(b1-4)Glc
# Summary of the method: as §1
# [40] = biological target: Neu5Ac9Ac(a2-3)Gal(b1-4)GlcNAc
# Summary of the method: as §1
binder,measurement,setting,value
B1,glycan array binding signal (z-score),[1],0.621
same,glycan array binding signal (z-score),[2],2.89
same,glycan array binding signal (z-score),[3],-1.56
same,glycan array binding signal (z-score),[4],-0.233
same,glycan array binding signal (z-score),[5],0.126
same,glycan array binding signal (z-score),[6],-0.895
same,glycan array binding signal (z-score),[7],-0.759
same,glycan array binding signal (z-score),[8],-0.328
same,glycan array binding signal (z-score),[9],-0.571
same,glycan array binding signal (z-score),[10],0.021
same,glycan array binding signal (z-score),[11],-0.574
same,glycan array binding signal (z-score),[12],4.76
same,glycan array binding signal (z-score),[13],-0.513
same,glycan array binding signal (z-score),[14],3.33
same,glycan array binding signal (z-score),[15],3.2
same,glycan array binding signal (z-score),[16],3.61
same,glycan array binding signal (z-score),[17],-0.447
same,glycan array binding signal (z-score),[18],-0.734
same,glycan array binding signal (z-score),[19],2.71
same,glycan array binding signal (z-score),[20],1.09
same,glycan array binding signal (z-score),[21],-0.687
same,glycan array binding signal (z-score),[22],3.21
same,glycan array binding signal (z-score),[23],0.377
same,glycan array binding signal (z-score),[24],-0.559
same,glycan array binding signal (z-score),[25],-0.413
same,glycan array binding signal (z-score),[26],-0.259
same,glycan array binding signal (z-score),[27],0.895
same,glycan array binding signal (z-score),[28],-0.436
same,glycan array binding signal (z-score),[29],2.67
same,glycan array binding signal (z-score),[30],11.6
same,glycan array binding signal (z-score),[31],-0.723
same,glycan array binding signal (z-score),[32],0.366
same,glycan array binding signal (z-score),[33],3.63
same,glycan array binding signal (z-score),[34],3.92
same,glycan array binding signal (z-score),[35],0.32
same,glycan array binding signal (z-score),[36],0.149
same,glycan array binding signal (z-score),[37],0.08
same,glycan array binding signal (z-score),[38],-0.062
same,glycan array binding signal (z-score),[39],-0.613
same,glycan array binding signal (z-score),[40],-0.213
